We go through 90 compounds from PubChem BioAssay AID485344 (National Center for Advancing Translational Sciences (NCATS), 2010).

Each structure is given as a SMILES string. Values joined by “and” are separate entries in the source; they are usually repeats but may differ in a detail not shown here. Equal entries are not always repeated. Among all 340,000 compounds or so, about 6,900 (2%) were called active. Rule as the data show it: active = inhibition above about 30%; inactive = below that, where a call was filed. What follows is part of a selection rich in actives, with near analogues and random picks from the rest. The source holds several records for some structures; these can differ, active in one and inactive in another.

D(2) dopamine receptor (Homo sapiens), sequence (P14416 whole entry, looked up): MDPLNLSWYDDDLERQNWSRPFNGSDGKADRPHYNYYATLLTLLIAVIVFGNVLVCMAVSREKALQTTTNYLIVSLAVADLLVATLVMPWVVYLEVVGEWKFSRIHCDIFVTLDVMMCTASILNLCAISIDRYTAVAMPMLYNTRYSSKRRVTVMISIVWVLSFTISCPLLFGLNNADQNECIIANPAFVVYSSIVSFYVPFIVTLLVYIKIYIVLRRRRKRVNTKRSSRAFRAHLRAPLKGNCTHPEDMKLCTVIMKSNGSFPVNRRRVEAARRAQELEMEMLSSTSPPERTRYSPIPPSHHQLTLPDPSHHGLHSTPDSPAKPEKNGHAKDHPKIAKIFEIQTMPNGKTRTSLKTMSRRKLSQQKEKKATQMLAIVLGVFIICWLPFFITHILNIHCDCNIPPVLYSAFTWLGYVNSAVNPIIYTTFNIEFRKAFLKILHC

The target in the assay is D(2) dopamine receptor (Homo sapiens) (UniProt P14416). The assay can be described thus: HTS Assay for Allosteric Antagonists of the Human D2 Dopamine Receptor: Primary Screen for Antagonists. Also: 0% is about no effect. The following applies: HEK293 TREx D2 cells, calcium flux, dopamine EC80; at 10 µM; stronger effect = higher value. In outline:
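Cells plated overnight at 30 C with tetracycline; no-wash calcium dye, 30–90 min RT; 10 s baseline; compound pinned; 180 s read; EC80 dopamine added; another 180 s read.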
As a reminder, the inhibition is the relative decrease from the control value, in per cent. Regarding `CCOc1ccc(NC(=O)COC(=O)C2CCC(=O)N2)c([N+](=O)[O-])c1` (stereo not given), the inhibition is -10.6% (inactive).

In the case of `S=C(NCCCc1ccccc1)Nc1ccc(Br)cc1`, the inhibition was 3.8% (inactive).

As to `CN(C(=O)Cn1nnc(-c2ccc(F)cc2)n1)C1CCS(=O)(=O)C1` (stereo not given), the inhibition is 9.49% (inactive).

As for `O=C(c1ccco1)N1CCN(C(=S)Nc2cc(F)cc(F)c2)CC1`, the inhibition was -1.02% (inactive).

As to `O=C(NC1CCN(Cc2ccccc2)CC1)c1c(F)cccc1F`, the inhibition was 24.1% (inactive).

As for `c1ccc(-c2ccccc2OCCN2CCCCC2)cc1`, the inhibition was 26.6% (inactive).

As to `CC1CCCN(CC(O)COCc2ccccc2)C1` (stereo not given), the inhibition is 10.7% (inactive).

As for `C=C(C)CNc1cc(S(=O)(=O)N2CCOCC2)ccc1Oc1ccccc1`, the inhibition was -1.1% (inactive).

As for `CCc1ccccc1NC(=S)N(CCN1CCCCCC1)Cc1ccco1`, the inhibition was -0.524% (inactive).

`CC(C)(C)Nc1c(N)c(=O)oc2ccccc12`: the inhibition was 33.7% (active).

As to `CCNC(=O)c1cccc(NC(=O)C2CC(=O)N(CCc3ccccc3)C2)c1` (stereo not given), the inhibition was -18% (inactive).

As to `CC(Sc1ncnc2c1cnn2-c1ccccc1)C(=O)Nc1ccc(N2CCOCC2)cc1` (stereo not given), the inhibition is 8.83% (inactive).

For the compound `Cc1ccc(C(=O)NNC(=O)c2ccc3c(c2)OCCO3)cc1`, the inhibition is 20.3% (inactive).

Consider `Fc1ccc(CNCc2ccc(Br)cc2)cc1`, for which the inhibition was 48.7% (active).

As for `CCCC1C(=O)N2C(N(C)C)=Nc3ccc(C)cc3N2C1=O` (stereo not given), the inhibition is -7.75% (inactive).

In the case of `O=C(CNS(=O)(=O)c1ccc2ccccc2c1)Nc1ccc(F)c(F)c1F`, the inhibition is 6.19% (inactive).

Turning to `Cc1c(NC(=O)C(C)Oc2cccc(Cl)c2)c(=O)n(-c2ccccc2)n1C` (stereo not given), the inhibition is -1.16% (inactive).

As for `O=C(NNC(=O)c1ccc(-n2cncn2)c([N+](=O)[O-])c1)c1ccccc1`, the inhibition was 1.81% (inactive).

Take `O=C(Nn1cnc2ccccc2c1=O)c1ccccc1`: the inhibition was 31.2% (active).

As to `CC(=O)N1C(=O)C2(Nc3ccccc3N2)c2ccccc21`, the inhibition was 34.2% (active).

Take `Cc1nn(Cc2ccccc2)c(C)c1CNC(=O)c1ccc(F)c(S(=O)(=O)N2CCOCC2)c1`: the inhibition is 5.64% (inactive).

In the case of `COCCn1c(C)cc(C(=O)COC(=O)CNC(=O)c2ccco2)c1C`, the inhibition was -8.05% (inactive).

As for `O=C(COC(=O)/C=C/c1ccc(OC(F)F)cc1)NC1CCCCC1`, the inhibition was -18.9% (inactive).

`COc1ccc(N2CCN(C(=O)CCNC(=O)c3ccc(Br)cc3)CC2)cc1`: the inhibition was -5.34% (inactive).

Consider `COc1ccc(S(=O)(=O)N2CCOCC2)cc1NC(=O)c1ccc(OCC(C)C)c(OC)c1`, for which the inhibition was -9.24% (inactive).

Take `Cc1c(C(=O)Nc2ccccn2)oc2ccc(Br)cc12`: the inhibition is -19.8% (inactive).

Take `O=C(CNS(=O)(=O)c1ccccc1)N1CCN(C(=O)c2ccco2)CC1`: the inhibition is -2.75% (inactive).

For the compound `Cc1cc(C)cc(C(=O)NCC(=O)OCC(=O)N2CCCCC2)c1`, the inhibition was 1.51% (inactive).

For the compound `Cc1csc(NC(=S)Nc2cccc(Cl)c2)n1`, the inhibition was 32.1% (active).

`CC(=O)C1=C(C)NC(=O)NC1c1cc(Br)ccc1OCC#N` (stereo not given): the inhibition was -0.972% (inactive).

Turning to `Cc1c(NC(=O)CSc2nnc(-c3cccnc3)n2N)c(=O)n(-c2ccccc2)n1C`, the inhibition is 7.44% (inactive).

Take `CC1CCN(c2nc3c(c(=O)[nH]c(=O)n3C)n2CCCc2ccccc2)CC1`: the inhibition is -0.868% (inactive).

Take `O=C(CSc1nnc(Nc2ccccc2F)s1)NC1CCCC1`: the inhibition was 12.9% (inactive).

As to `COc1cccc(CNC(=O)Cc2csc(Nc3nc(=S)[nH]c4ccccc34)n2)c1`, the inhibition is -15.6% (inactive).

Take `CCN(C(=O)CSc1nc(N)cc(=O)[nH]1)C1CCS(=O)(=O)C1` (stereo not given): the inhibition was 10.5% (inactive).

As to `NC(=O)c1ccsc1NC(=O)COC(=O)COc1ccc(C=O)cc1`, the inhibition was 0.0079% (inactive).

As for `COc1cccc(C2CC(c3cccs3)=NN2C(=O)CSC2=NCCS2)c1OC` (stereo not given), the inhibition was 31.4% (active).

`CS(=O)(=O)N(CC(=O)N1CCCCCC1)c1cccc(Cl)c1Cl`: the inhibition is -0.797% (inactive).

In the case of `Cc1cc(C(=O)COc2ccccc2Cl)c(C)n1C1CC1`, the inhibition was -29.6% (inactive).

Turning to `CC1CC(C)CN(C(=O)COC(=O)c2ccc3ncsc3c2)C1` (stereo not given), the inhibition was -13.9% (inactive).

For `O=C(c1ccc(Cl)cc1)c1cnc(Nc2ccccc2)s1`, the inhibition is -15.9% (inactive).

As for `COc1ccccc1-c1nn(Cc2ccccc2)cc1C(=O)N1CCN(c2ncccn2)CC1`, the inhibition was -14.3% (inactive).

Turning to `N#Cc1ccc(C2=CC(=O)C[C@H](c3ccc(Cl)cc3)C2)cc1`, the inhibition was -1.65% (inactive).

In the case of `CCc1nn(CCCN2CCN(c3cccc(Cl)c3)CC2)c(=O)n1CCOc1ccccc1`, the inhibition was 10.2% (inactive) and 47% (active).

On to `COc1c(O)ccc2c1CN1CCc3cc4c(cc3C1C2)OCO4` (stereo not given), for which the inhibition is 74.1% (active).

Consider `COc1ccc(CCNC(=O)COC(=O)Cc2cccc(F)c2)cc1`, for which the inhibition is 6.51% (inactive).

For `COc1ccc(NC(=S)Nc2ccccc2Cl)cn1`, the inhibition was 40.5% (active).

For `Cc1ccc(NC(=O)c2cccc(S(=O)(=O)N3CCCc4ccccc43)c2)nc1`, the inhibition was 7.09% (inactive).

For the compound `Clc1ccc(C[n+]2cc(-c3ccccc3)n3c2CCC3)cc1`, the inhibition is -18.7% (inactive).

Take `Cc1ccc(Cl)cc1NC(=O)COC(=O)CC(C)(C)C`: the inhibition is 40.7% (active).

In the case of `Cc1ccc(-c2cc(C(=O)NC3CCN(Cc4ccccc4)CC3)c3ccccc3n2)cc1`, the inhibition was -27.8% (inactive).

`CCOC(=O)CNC(=O)CSc1nnc(-c2cccc(OC)c2)n1CC`: the inhibition is -19.1% (inactive).

With `CCc1nnc(NC(=O)c2cc(S(=O)(=O)N3CCCCC3)ccc2C)s1`, the inhibition is -4.7% (inactive).

For `OCC[C@H]1C[C@@H](O)[C@H](O)[C@@]2(OCCc3ccccc32)O1`, the inhibition was 3.29% (inactive).

With `CC(C)Cn1c(N2CCN(C(=O)/C=C/c3ccccc3)CC2)nc2ccccc21`, the inhibition is -10.5% (inactive).

`Cc1ccccc1OCC(O)CN1CCN(c2ccccn2)CC1` (stereo not given): the inhibition is 87.2% (active).

With `COc1ccc(-c2nn(-c3ccccc3)cc2C(=O)Nc2nc(CC(C)=O)ns2)cc1`, the inhibition was 13.1% (inactive).

Turning to `Cc1ccc(C(=O)OC(C)CN2CCOCC2)cc1` (stereo not given), the inhibition was 12.8% (inactive).

Consider `Cc1ccc(NC(=S)N(CCCN2CCCC2)Cc2cccn2Cc2ccc(Cl)cc2)cc1`, for which the inhibition is 3.46% (inactive).

On to `Cc1ccc2nc(SCC(=O)N3CC(C)OC(C)C3)nc(=O)n2c1` (stereo not given), for which the inhibition is -3.68% (inactive).

On to `Cc1ccccc1C(=O)NC(=S)NC1CC1`, for which the inhibition is 31.1% (active).

For `CCCCN(C(=O)C(CCSC)N1C(=O)c2ccccc2C1=O)c1c(N)n(CCC)c(=O)[nH]c1=O` (stereo not given), the inhibition was -4.67% (inactive).

As to `O=[N+]([O-])c1ccccc1Nc1ccc(O)cc1`, the inhibition was 48.5% (active).

For `Cc1ccc2c(c1)C1CN(C)CCC1N2S(=O)(=O)c1cccc(F)c1` (stereo not given), the inhibition was -6.37% (inactive).

Take `Cn1c(CCN2CCCCCC2)nc2cc(NC(=O)Nc3ccccc3)ccc21`: the inhibition is 0.502% (inactive).

As for `Cc1ccc(S(=O)(=O)NCCN2CCOCC2)cc1C`, the inhibition is -3.48% (inactive).

Take `CC1Cc2ccccc2N1S(=O)(=O)c1cccc(C(=O)NCC(c2ccco2)N2CCCC2)c1` (stereo not given): the inhibition is -15% (inactive).

For the compound `O=C(CCNC(=O)c1ccccc1Cl)NCc1ccco1`, the inhibition was -26.5% (inactive).

As for `CC(=O)NC12CC3CC(C1)CC(C(=O)N1CCN(S(=O)(=O)c4cccs4)CC1)(C3)C2`, the inhibition is -3.14% (inactive).

As to `CCC(C)(C)NC(=O)CN(C(=O)C(=O)Nc1ccc2c(c1)OCCO2)C(C)(C)CC`, the inhibition is -4.87% (inactive).

Take `O=C(NCC1COc2ccccc2O1)C1(c2ccccc2)CCCC1` (stereo not given): the inhibition was 2.24% (inactive).

Take `CCOC(=O)C1=C(c2ccccc2)O/C(=C(/C(=O)OC)C(F)(F)F)S1`: the inhibition is 39% (active).

Take `CCOc1ccc(S(=O)(=O)NCCC(=O)NCC2CCCO2)cc1` (stereo not given): the inhibition was 6.91% (inactive).

With `COc1ccccc1C(CNC(=O)c1ccc(C)c(S(=O)(=O)N2CCCCC2)c1)N(C)C` (stereo not given), the inhibition was 8.09% (inactive).

`Cc1noc(C)c1C(=O)NCC1COc2ccccc2O1` (stereo not given): the inhibition is 42% (active).

With `Cc1n[nH]c(=O)c2c(NC(=O)COC(=O)c3ncc(Cl)c(Cl)c3Cl)oc(C)c12`, the inhibition is -6.33% (inactive).

On to `O=C(C(NS(=O)(=O)c1cccc2nsnc12)c1ccccc1)N1CCN(c2ccccc2)CC1` (stereo not given), for which the inhibition is 1.2% (inactive).

Regarding `COC(=O)Cc1ccc(OCC(=O)NC2CCCC2)cc1`, the inhibition was 0.938% (inactive).

Regarding `O=S(=O)(NCCS(=O)(=O)N1CCN(c2ccccc2)CC1)c1ccc(F)cc1`, the inhibition was -7.02% (inactive).

In the case of `Cn1c(C(=O)NCCc2ccsc2)cc2c(=O)n(C)c3ccccc3c21`, the inhibition is -0.277% (inactive).

Consider `COc1ccccc1NC(=O)CSc1nnc(C)n1CC1CCCO1` (stereo not given), for which the inhibition is -14.5% (inactive).

For `O=C(CCCNS(=O)(=O)c1cccc2nsnc12)NCCN1CCN(c2ccccc2F)CC1`, the inhibition was 78.8% (active).

For the compound `CCN(C(=O)CSc1nc2ccccc2n1CC)C1CCS(=O)(=O)C1` (stereo not given), the inhibition is 8.24% (inactive).

As to `CCOC(=O)c1ccc(NC(=O)C2CC(=O)N(c3ccc4c(c3)OCCO4)C2)cc1` (stereo not given), the inhibition was 6.09% (inactive).

For `CCCC(=O)Nc1ncnc2c1ncn2[C@@H]1O[C@@H]2OP(=O)(O)OC[C@H]2[C@H]1OC(=O)CCC`, the inhibition was -4.97% (inactive).

With `COc1ccc(-n2nnnc2SCC(=O)NCc2cccs2)cc1`, the inhibition was -2.89% (inactive).

`COc1ccc(C(=O)OC(C)C(=O)NC2CCCC2)cc1S(=O)(=O)N1CCOCC1` (stereo not given): the inhibition is -6.41% (inactive).

In the case of `O=S(=O)(O)Oc1c[nH]c2ccccc12`, the inhibition was 19.7% (inactive).

As for `Cc1ccc(CN2CCN(c3ncccn3)CC2)c(C)c1`, the inhibition was 80% (active).

For `CC(=O)N/C(=C/c1ccc(Cl)cc1)C(=O)NCCc1c[nH]c2ccccc12`, the inhibition is 31% (active).
